By AC50 is commonly meant the midpoint of the concentration-response curve, whichever way the signal moves.

Some structures have more than one record in an assay (separate samples or runs), and their calls can disagree. The source made the active and inactive calls. How the source made its calls: active means hit-call score of the fitted dose curve at least 0.9, where 1 is the maximum; inactive means score below 0.9.

Here are results for 34 compounds from PubChem BioAssay (EPA / NIEHS).

A short description of one assay: ATG_TCF_b_cat_CIS: Attagene CIS-FACTORIAL HepG2 Assay for human T-Cell-Factor with beta-catenin (TCF/b-cat) (AID 2282965). Particulars: HepG2 TCF/beta-catenin cis-reporter transcription, actives raise or lower the signal. Summed up:
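HepG2 cells transiently transfected with multiple cis-promoter-regulated reporter transcription units, so endogenous transcription factor activity is measured. Reporter mRNA read 24 hours after dosing by RT-PCR, fluorescent labelling and capillary electrophoresis; bidirectional fitting against DMSO.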
Turning to `O=C(O)C(F)(F)C(F)(F)C(F)(F)C(F)(F)F`, the call was inactive.
Still for that read-out and setting: for `O=C(O)C(F)(F)C(F)(F)OC(F)(F)F` the value was “inactive”.
For `O=S(=O)(O)C(F)(F)C(F)(F)C(F)(F)C(F)(F)C(F)(F)C(F)(F)C(F)(F)F`, the concentration at half-maximal activity (AC50) is 78.9 µM (active) and the compound was called inactive.
For `CS(C)(=O)=O`, the outcome was inactive.
Same read-out and setting: for `FC(F)(F)C(F)(F)C(F)(F)N(C(F)(F)C(F)(F)C(F)(F)F)C(F)(F)C(F)(F)C(F)(F)F` the value was “inactive”; for `CC(C)c1ccccc1N`, “inactive”; for `[Co]`, “inactive”.
As for `COC(=O)C1CCC(C(=O)OC)CC1` (centres undefined), the AC50 is 55.4 µM (active) and the result was inactive.
As to `FC(F)(F)C(F)(F)C(F)(F)C(F)(F)C(F)(F)C(F)(F)C(F)(F)Br`, the outcome was inactive.
For the compound `CCCCCCOC(=O)c1ccccc1`, the outcome was inactive.
Regarding `CCc1c(Br)c(Br)c(Br)c(Br)c1Br`, the compound was classed as inactive.
On the same count and under the same terms, for `CC/C=C\CCOC(C)=O` the value was “inactive”.
Take `FC(F)(F)C(F)(F)C(F)(F)C(F)(F)C(F)(F)C(F)(F)C(F)(F)C(F)(F)CCS`: the outcome was inactive.
With `OCCCC(F)(F)C(F)(F)C(F)(F)C(F)(F)C(F)(F)C(F)(F)C(F)(F)F`, the AC50 was 33.7 µM (active) and the compound was classed as inactive.
Consider `CC(=O)Nc1ccc(N=Nc2cc(C)ccc2O)cc1`, for which the call was inactive.
Take `O=C(O)C(F)(F)C(F)(F)C(F)(F)C(F)(F)C(F)(F)C(F)(F)C(F)(F)C(F)(F)C(F)(F)C(F)(F)C(F)(F)C(F)(F)C(F)(F)F`: the result was inactive.
On the same count and under the same terms, for `O=P(O)(O)OCCC(F)(F)C(F)(F)C(F)(F)C(F)(F)C(F)(F)C(F)(F)F` the value was “inactive”; for `CC(C)(C)C(=O)CC(=O)C(F)(F)C(F)(F)C(F)(F)F`, “inactive”.
`O=C(O)C(F)(F)C(F)(F)C(F)(F)F`: the result was inactive.
On the same count and under the same terms, for `NC(=O)C(F)(F)C(F)(F)C(F)(F)C(F)(F)F` the value was “inactive”; for `O[Si](c1ccccc1)(c1ccccc1)c1ccccc1`, “inactive”; for `OCCCC(F)(F)C(F)(F)C(F)(F)F`, “inactive”.
On the same count and under the same terms, for `FC(F)(F)C(F)(F)C(F)(F)C(F)(F)C(F)(F)CCI` the value was “inactive”.
The same measure, in the same setting: for `COC(OC(C)=O)c1ccccc1` (centres undefined) the value was “inactive”.
In the case of `O=C(CC(=O)C(F)(F)C(F)(F)F)C(F)(F)F`, the concentration at half-maximal activity (AC50) was 150 µM (active) and the compound was called inactive.
`FC(F)(F)C(F)(F)C(F)(F)C(F)(F)C(F)(F)C(F)(F)CCS`: the result was inactive.
The same measure, in the same setting: for `CCCCCCCOC(=O)c1ccccc1C(=O)OCCCCCCC` the value was “inactive”.
As for `O=C(O)C(F)(F)C(F)(F)C(F)(F)C(F)(F)C(F)(F)C(F)(F)C(F)(F)C(F)(F)Cl`, the half-maximal activity concentration (AC50) was 50 µM (active).
As to `O=C(O)C(F)(F)C(F)(F)C(F)(F)C(F)(F)C(F)(F)C(F)(F)C(F)(F)C(F)(F)C(F)(F)C(F)F`, the result was inactive.
In the case of `Nc1ccc(Oc2cccc(Oc3ccc(N)cc3)c2)cc1`, the concentration at half-maximal activity (AC50) is 27.4 µM (active).
On to `CCCCCC=O`, for which the compound was classed as inactive.
Same read-out and setting: for `CCCCCCC(C)OC(=O)CCCCC(=O)OC(C)CCCCCC` (centres undefined) the value was “inactive”; for `c1ccc(B(c2ccccc2)c2ccccc2)cc1`, “inactive”.
For the compound `CC(CCl)OP(=O)(OC(C)CCl)OC(C)CCl` (centres undefined), the outcome was inactive.

A short description of another assay: ATG_TAL_CIS: Attagene CIS-FACTORIAL HepG2 Assay for human TAL Basal Promoter (AID 2282966).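 Further: background control endpoint measuring basal TAL promoter reporter mRNA not a specific factor.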 Particulars: HepG2 Attagene cis-factorial TAL promoter reporter; actives raise or lower the signal. An outline of the steps: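 In this cell-based multiplex, HepG2 liver cells bearing cis-promoter reporter constructs are dosed for 24 hours. Total RNA is reverse-transcribed and amplified, labelled fragments are sized by capillary electrophoresis, and signal changes are fitted bidirectionally versus DMSO.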
As to `O=C(O)C(F)(F)C(F)(F)C(F)(F)C(F)(F)F`, the result was inactive.
Regarding `O=C(O)C(F)(F)C(F)(F)OC(F)(F)F`, the result was inactive.
On the same count and under the same terms, for `O=S(=O)(O)C(F)(F)C(F)(F)C(F)(F)C(F)(F)C(F)(F)C(F)(F)C(F)(F)F` the value was “inactive”; for `CS(C)(=O)=O`, “inactive”; for `FC(F)(F)C(F)(F)C(F)(F)N(C(F)(F)C(F)(F)C(F)(F)F)C(F)(F)C(F)(F)C(F)(F)F`, “inactive”.
Regarding `CC(C)c1ccccc1N`, the compound was classed as inactive.
The same measure, in the same setting: for `[Co]` the value was “inactive”; for `COC(=O)C1CCC(C(=O)OC)CC1` (centres undefined), “inactive”; for `FC(F)(F)C(F)(F)C(F)(F)C(F)(F)C(F)(F)C(F)(F)C(F)(F)Br`, “inactive”.
On the same count and under the same terms, for `CCCCCCOC(=O)c1ccccc1` the value was “inactive”.
Still for that read-out and setting: for `CCc1c(Br)c(Br)c(Br)c(Br)c1Br` the value was “inactive”; for `CC/C=C\CCOC(C)=O`, “inactive”; for `FC(F)(F)C(F)(F)C(F)(F)C(F)(F)C(F)(F)C(F)(F)C(F)(F)C(F)(F)CCS`, “inactive”.
On to `OCCCC(F)(F)C(F)(F)C(F)(F)C(F)(F)C(F)(F)C(F)(F)C(F)(F)F`, for which the AC50 was 88.7 µM (active) and the compound was called inactive.
For `CC(=O)Nc1ccc(N=Nc2cc(C)ccc2O)cc1`, the compound was called inactive.
For `O=C(O)C(F)(F)C(F)(F)C(F)(F)C(F)(F)C(F)(F)C(F)(F)C(F)(F)C(F)(F)C(F)(F)C(F)(F)C(F)(F)C(F)(F)C(F)(F)F`, the outcome was inactive.
Still for that read-out and setting: for `O=P(O)(O)OCCC(F)(F)C(F)(F)C(F)(F)C(F)(F)C(F)(F)C(F)(F)F` the value was “inactive”.
Same read-out and setting: for `CC(C)(C)C(=O)CC(=O)C(F)(F)C(F)(F)C(F)(F)F` the value was “inactive”; for `O=C(O)C(F)(F)C(F)(F)C(F)(F)F`, “inactive”.
Same read-out and setting: for `NC(=O)C(F)(F)C(F)(F)C(F)(F)C(F)(F)F` the value was “inactive”; for `O[Si](c1ccccc1)(c1ccccc1)c1ccccc1`, “inactive”.
On to `OCCCC(F)(F)C(F)(F)C(F)(F)F`, for which the outcome was inactive.
Same read-out and setting: for `FC(F)(F)C(F)(F)C(F)(F)C(F)(F)C(F)(F)CCI` the value was “inactive”.
Same read-out and setting: for `COC(OC(C)=O)c1ccccc1` (centres undefined) the value was “inactive”; for `O=C(CC(=O)C(F)(F)C(F)(F)F)C(F)(F)F`, “inactive”; for `FC(F)(F)C(F)(F)C(F)(F)C(F)(F)C(F)(F)C(F)(F)CCS`, “inactive”.
On the same count and under the same terms, for `CCCCCCCOC(=O)c1ccccc1C(=O)OCCCCCCC` the value was “inactive”.
On to `O=C(O)C(F)(F)C(F)(F)C(F)(F)C(F)(F)C(F)(F)C(F)(F)C(F)(F)C(F)(F)Cl`, for which the half-maximal activity concentration (AC50) is 50 µM (active) and the outcome was inactive.
For `O=C(O)C(F)(F)C(F)(F)C(F)(F)C(F)(F)C(F)(F)C(F)(F)C(F)(F)C(F)(F)C(F)(F)C(F)F`, the compound was classed as inactive.
Still for that read-out and setting: for `Nc1ccc(Oc2cccc(Oc3ccc(N)cc3)c2)cc1` the value was “inactive”; for `CCCCCC=O`, “inactive”; for `CCCCCCC(C)OC(=O)CCCCC(=O)OC(C)CCCCCC` (centres undefined), “inactive”.
Same read-out and setting: for `c1ccc(B(c2ccccc2)c2ccccc2)cc1` the value was “inactive”; for `CC(CCl)OP(=O)(OC(C)CCl)OC(C)CCl` (centres undefined), “inactive”.
